Records with an inconclusive call do not appear. The source made the active and inactive calls. Unless noted, calls come from the whole dose curve; as a rule, active = well fitted curve in the direction sought with a large enough effect; inconclusive = small, poorly fitted or top-dose-only effect, or another doubt; inactive = no such curve, though single readings can be large; an effect the other way counts as inactive or inconclusive.
Key:
[1] = target: Tyrosine-protein kinase Yes (Homo sapiens) (UniProt P07947); assay: qHTS for small molecule inhibitors of Yes1 kinase: Primary Screen (AID 686947); note: potency is the fitted concentration of half-maximal effect; nearly all actives have a fitted effect of over 60% in size
Procedure, shortened: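 In this qHTS format, inhibition is expressed relative to DMSO controls with enzyme (maximum) and without enzyme (minimum). The 60 min room-temperature reaction uses 0.1 mM ATP, with ADP detected by luminescence.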

[2] = qHTS for small molecule inhibitors of Yes1 kinase: Counter Assay (AID 686950);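 note: no kinase present so only ADP-Glo detection of a fixed ADP amount is tested; luminescence from ADP-Glo reporting ADP in a fixed ATP and ADP mixture; 0% = DMSO wells with ATP plus ADP and -100% = ATP-only wells without ADP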
Procedure, shortened: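 Measuring interference with ADP-Glo, the assay ran 60 min at room temperature on an ATP/ADP mix lacking enzyme. Values were normalized to ATP-plus-ADP (maximum) and ATP-only (minimum) DMSO controls.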

[3] = target: Calcium and integrin-binding protein 1 (Homo sapiens) (UniProt Q99828); assay: Primary qHTS for Identification of Calcium Integrin Binding Protein 1 (CIB1) Competitor (AID 1508620);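 note: GST tagged CIB1 binding a fluorescein labelled alphaIIb integrin peptide tracer; top concentration of the series differs between compounds; % is set by controls: 0 for no effect and ±100 for the full control effect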
Chain of Calcium and integrin-binding protein 1 (Homo sapiens) (Q99828 whole entry, looked up): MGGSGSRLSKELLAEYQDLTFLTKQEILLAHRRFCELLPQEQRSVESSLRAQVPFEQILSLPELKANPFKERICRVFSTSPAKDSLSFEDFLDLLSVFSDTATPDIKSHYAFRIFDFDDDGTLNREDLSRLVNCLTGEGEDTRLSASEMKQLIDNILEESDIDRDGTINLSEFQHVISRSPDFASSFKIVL
Procedure, shortened: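 Fluorescence polarization competition: CIB1-GST (1 uM final) preincubated with compound 15 min at room temperature, then FITC-labeled alphaIIb peptide (100 nM final) added for another 15 min. Polarization read at Ex 480/Em 540.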

[4] = target: N-terminal Xaa-Pro-Lys N-methyltransferase 1 (Homo sapiens) (UniProt Q9BV86); assay: Confirmatory qHTS for Inhibitors of N-terminal methyltransferase 1 (NTMT1): MTaseGlo Assay (AID 1645874); note: nearly all actives have a fitted effect of over 65% in size; note: potency is the fitted concentration of half-maximal effect;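 for activity change, negative = inhibition: luminescence from SAH made as NTMT1 methylates SPKRIA peptide using SAM; 0% = DMSO control and -100% = no-enzyme control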
Chain of N-terminal Xaa-Pro-Lys N-methyltransferase 1 (Homo sapiens) (Q9BV86 whole entry, looked up): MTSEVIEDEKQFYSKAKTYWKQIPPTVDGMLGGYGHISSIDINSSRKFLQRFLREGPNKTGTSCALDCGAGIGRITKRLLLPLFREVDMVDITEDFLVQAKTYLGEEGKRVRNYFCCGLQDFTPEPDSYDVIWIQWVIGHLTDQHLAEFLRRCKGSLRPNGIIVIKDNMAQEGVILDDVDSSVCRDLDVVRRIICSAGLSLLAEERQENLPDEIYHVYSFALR
Procedure, shortened: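 Inhibition was derived from luminescence after SAH-to-ATP conversion, scaled between no-enzyme and DMSO wells, then fitted by 4-parameter Hill. Conditions: 125 nM NTMT1, 100 uM SAM, 1 uM SPKRIA, 30 min RT.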

[5] = Primary qHTS for inhibitors of nuclear receptor binding SET domain protein 2 (NSD2) in an isogenic RCH-ACV NSD2 p.E1099K mutant (9B) (AID 1645876); note: % is set by controls: 0 for no effect and ±100 for the full control effect; nearly all actives have a fitted effect of over 70% in size
[6] = target: Glutathione peroxidase 1 (Homo sapiens) (UniProt P07203); assay: Primary qHTS Assay for Inhibitors of Recombinant Selenoprotein Glutathione Peroxidase 1 (GPX1) (AID 1845191); note: % is set by controls: 0 for no effect and ±100 for the full control effect; nearly all actives have a fitted effect of over 65% in size
Chain of Glutathione peroxidase 1 (Homo sapiens) (P07203 whole entry, looked up): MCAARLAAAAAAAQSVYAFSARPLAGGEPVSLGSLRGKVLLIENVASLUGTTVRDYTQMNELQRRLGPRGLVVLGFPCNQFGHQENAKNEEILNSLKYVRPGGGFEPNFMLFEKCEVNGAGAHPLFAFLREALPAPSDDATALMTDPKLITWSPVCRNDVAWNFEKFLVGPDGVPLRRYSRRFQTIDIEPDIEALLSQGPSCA
Procedure, shortened: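 GPX1 10 nM, GR 100 nM, GSH 1 mM, NADPH 0.5 mM, CHP 0.5 mM (final). 30-min cpd preincubation, RT. Ex340/Em450 read t=0, t=15 min.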

[7] = target: Rap guanine nucleotide exchange factor 3 (Homo sapiens) (UniProt O95398); assay: Confirmatory qHTS for agonist of cAMP-regulated guanine nucleotide exchange factor 3 (EPAC1) (AID 1645881);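 note: EPAC1 catalysed release of BODIPY-GDP from Rap1B seen as fluorescence loss; 100% = effect of cAMP agonist control; nearly all actives have a fitted effect of over 75% in size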
Chain of Rap guanine nucleotide exchange factor 3 (Homo sapiens) (O95398 whole entry, looked up): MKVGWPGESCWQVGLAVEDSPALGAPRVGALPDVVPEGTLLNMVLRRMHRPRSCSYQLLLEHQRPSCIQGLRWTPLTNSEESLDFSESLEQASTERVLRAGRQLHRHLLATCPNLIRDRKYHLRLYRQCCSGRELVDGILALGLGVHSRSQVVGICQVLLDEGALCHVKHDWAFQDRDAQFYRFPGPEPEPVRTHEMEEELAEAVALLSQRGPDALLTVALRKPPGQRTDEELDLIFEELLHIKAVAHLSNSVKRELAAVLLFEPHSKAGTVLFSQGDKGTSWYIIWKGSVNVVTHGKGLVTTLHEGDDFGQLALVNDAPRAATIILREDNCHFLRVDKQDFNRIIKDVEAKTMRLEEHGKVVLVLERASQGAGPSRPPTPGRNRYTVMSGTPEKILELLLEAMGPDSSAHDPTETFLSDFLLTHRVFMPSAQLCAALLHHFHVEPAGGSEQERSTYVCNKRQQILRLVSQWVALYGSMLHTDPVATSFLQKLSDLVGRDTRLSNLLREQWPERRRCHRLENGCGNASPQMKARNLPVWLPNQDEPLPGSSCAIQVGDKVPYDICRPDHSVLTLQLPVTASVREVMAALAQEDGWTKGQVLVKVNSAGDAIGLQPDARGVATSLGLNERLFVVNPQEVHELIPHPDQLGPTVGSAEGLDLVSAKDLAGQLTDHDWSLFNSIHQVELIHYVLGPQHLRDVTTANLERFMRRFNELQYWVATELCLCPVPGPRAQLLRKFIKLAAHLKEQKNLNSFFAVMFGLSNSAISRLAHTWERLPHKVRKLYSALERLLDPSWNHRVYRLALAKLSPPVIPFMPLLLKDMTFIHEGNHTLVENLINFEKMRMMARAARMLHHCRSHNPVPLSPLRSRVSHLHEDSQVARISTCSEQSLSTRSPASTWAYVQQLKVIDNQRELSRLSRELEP

[8] = target: Rap guanine nucleotide exchange factor 4 (Homo sapiens) (UniProt Q8WZA2); assay: Confirmatory qHTS for agonist of cAMP-regulated guanine nucleotide exchange factor 4 (EPAC2) (AID 1645884);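 note: nucleotide exchange releases bodipy-GDP from Rap1 and this lowers its fluorescence; % is set by controls: 0 for no effect and ±100 for the full control effect; nearly all actives have a fitted effect of over 65% in size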
Chain of Rap guanine nucleotide exchange factor 4 (Homo sapiens) (Q8WZA2 whole entry, looked up): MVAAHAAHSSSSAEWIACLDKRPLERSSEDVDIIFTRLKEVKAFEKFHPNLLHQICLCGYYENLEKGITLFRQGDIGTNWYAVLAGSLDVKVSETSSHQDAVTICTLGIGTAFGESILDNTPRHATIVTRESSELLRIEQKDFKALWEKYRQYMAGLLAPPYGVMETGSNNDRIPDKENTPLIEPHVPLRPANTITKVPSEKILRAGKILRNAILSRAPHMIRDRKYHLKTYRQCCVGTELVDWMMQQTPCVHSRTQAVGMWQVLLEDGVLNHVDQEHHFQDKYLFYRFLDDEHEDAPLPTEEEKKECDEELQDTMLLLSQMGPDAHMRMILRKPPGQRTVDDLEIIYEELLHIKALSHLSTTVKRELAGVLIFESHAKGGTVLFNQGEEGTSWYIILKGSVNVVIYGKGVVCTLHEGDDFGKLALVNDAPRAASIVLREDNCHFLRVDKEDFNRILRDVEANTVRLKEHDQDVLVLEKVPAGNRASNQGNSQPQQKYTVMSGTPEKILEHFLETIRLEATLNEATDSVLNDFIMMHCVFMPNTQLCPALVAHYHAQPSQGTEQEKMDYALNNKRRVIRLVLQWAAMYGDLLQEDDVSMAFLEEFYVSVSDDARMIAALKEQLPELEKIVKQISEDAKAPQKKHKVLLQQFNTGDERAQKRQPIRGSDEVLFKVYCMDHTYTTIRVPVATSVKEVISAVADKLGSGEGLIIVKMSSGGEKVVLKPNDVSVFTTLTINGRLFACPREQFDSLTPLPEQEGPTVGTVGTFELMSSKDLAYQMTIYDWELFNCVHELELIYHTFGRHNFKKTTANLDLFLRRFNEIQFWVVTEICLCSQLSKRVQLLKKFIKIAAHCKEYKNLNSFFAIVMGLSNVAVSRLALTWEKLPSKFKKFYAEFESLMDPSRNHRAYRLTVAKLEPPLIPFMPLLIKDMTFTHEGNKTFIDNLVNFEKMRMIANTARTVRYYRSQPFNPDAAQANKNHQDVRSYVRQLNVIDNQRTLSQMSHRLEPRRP

[9] = target: Rap guanine nucleotide exchange factor 4 (Homo sapiens) (UniProt Q8WZA2); assay: Confirmatory qHTS for antagonist of cAMP-regulated guanine nucleotide exchange factor 4 (EPAC2) (AID 1645885); note: nearly all actives have a fitted effect of over 25% in size; note: potency is the fitted concentration of half-maximal effect
[10] = target: Rap guanine nucleotide exchange factor 3 (Homo sapiens) (UniProt O95398); assay: Counterscreen qHTS for antagonist of cAMP-regulated guanine nucleotide exchange factor 3 (EPAC1) (AID 1645888);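 note: fluorescence loss as bound BODIPY-GDP is released from Rap1B; % of control where 0% means no effect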
Procedure, shortened: (§1)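 Measured: fluorescence of BODIPY-GDP bound to Rap1B, which falls as exchange proceeds. Conditions include 50 uM competing GDP, 5 and 30 min reads, and a later cAMP challenge for antagonist detection.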

[11] = target: Rap guanine nucleotide exchange factor 3 (Homo sapiens) (UniProt O95398); assay: Counterscreen qHTS for agonist of cAMP-regulated guanine nucleotide exchange factor 3 (EPAC1) (AID 1645889); note: % of control where 0% means no effect; nearly all actives have a fitted effect of over 40% in size
Procedure, shortened: as §1

[12] = target: Lysosomal acid glucosylceramidase (Homo sapiens) (UniProt P04062); assay: Glucocerebrosidase-p2 (AID 348; in the data active = potency below about 10 µM; note: potency is the fitted concentration of half-maximal effect); conditions: purified GBA, blue fluorogenic substrate, 40 min
Procedure, shortened: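 Normal human glucocerebrosidase (0.2 nM) with blue fluorogenic substrate (80 uM final) in citrate/phosphate pH 5.9 with 10mM sodium taurocholate, 0.01% tween-20; 40 min RT, NaOH/glycine stop; fluorescence Ex 365/Em 440; AC50 from a titration from 0.6 nM upwards.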

[13] = AP1 Signaling Pathway (AID 357; active = well fitted curve in either direction with a large enough effect, not every such curve was filed as active;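 note: ME-180 reporter cells stimulated with EGF at its EC50 level; % is set by controls: 0 for no effect and ±100 for the full control effect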); conditions: ME-180 AP-1-bla reporter, EGF-induced, beta-lactamase ratio, 5 h; at 7.69 µM (top of the series) unless noted
Procedure, shortened: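 Titration-series screen for positive or negative modulators of EC50 EGF-induced signaling in ME-180 cells carrying an AP-1-driven beta-lactamase reporter. After 5 hours at 37 degrees Celsius, CCF4 460nm/530nm emission ratio gave %Activity; AC50 values derived.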

[14] = target: Cytochrome P450 1A2 (Homo sapiens) (UniProt P05177); assay: p450-cyp1a2 (AID 410; calls by dose curve; note: potency is the fitted concentration of half-maximal effect)
Chain of Cytochrome P450 1A2 (Homo sapiens) (P05177 whole entry, looked up): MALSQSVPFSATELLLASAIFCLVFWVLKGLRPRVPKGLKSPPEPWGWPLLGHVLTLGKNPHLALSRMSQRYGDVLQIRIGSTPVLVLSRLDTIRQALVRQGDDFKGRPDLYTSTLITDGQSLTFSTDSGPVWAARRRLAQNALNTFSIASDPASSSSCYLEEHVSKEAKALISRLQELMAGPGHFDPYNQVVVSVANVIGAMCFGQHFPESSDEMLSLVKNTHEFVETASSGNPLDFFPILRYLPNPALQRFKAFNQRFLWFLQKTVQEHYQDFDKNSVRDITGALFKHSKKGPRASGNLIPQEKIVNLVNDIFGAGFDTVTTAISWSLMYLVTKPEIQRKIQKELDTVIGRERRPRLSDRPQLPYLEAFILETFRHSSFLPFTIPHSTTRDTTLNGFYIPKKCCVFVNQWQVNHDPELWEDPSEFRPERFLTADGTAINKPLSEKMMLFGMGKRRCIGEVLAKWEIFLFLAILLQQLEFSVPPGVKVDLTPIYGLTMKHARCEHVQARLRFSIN
Procedure, shortened: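 20nM CYP1A2, 100uM Luciferin-ME (=Km), 100mM KPO4; cpd 10 min RT; +NADPH regen, 60 min RT; stop/detect 20 min; luminescence. Normalized to furafylline 57 uM = full inhibition.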

[15] = NFAT Signaling Pathway (AID 444; active = well fitted curve in either direction with a large enough effect, not every such curve was filed as active;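 note: carbachol stimulus at about its EC50 of 1 µM final; % is set by controls: 0 for no effect and ±100 for the full control effect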); conditions: Jurkat NFAT-bla M1, carbachol, beta-lactamase ratio, 5 h; at 7.69 µM (top of the series) unless noted
Procedure, shortened: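 Jurkat cells carrying an NFAT-driven β-lactamase reporter and co-transfected muscarinic M1 receptor were treated with compound plus carbachol (1 uM final, an EC50 level) for 5 h at 37 °C. CCF4 loading followed for 1 h at RT; 460/530 nm ratio gave %activity.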

[16] = target: Glucocorticoid receptor (Homo sapiens) (UniProt P04150); assay: GR-GFP Redistribution (AID 450;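 active = compounds whose dose series gives a full or clear partial fitted curve of increased nuclear translocation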; note: potency is the fitted concentration of half-maximal effect); conditions: U2OS GR-GFP nuclear translocation, laser cytometry, 2 h
Chain of Glucocorticoid receptor (Homo sapiens) (P04150 whole entry, looked up, the tested form may be a part): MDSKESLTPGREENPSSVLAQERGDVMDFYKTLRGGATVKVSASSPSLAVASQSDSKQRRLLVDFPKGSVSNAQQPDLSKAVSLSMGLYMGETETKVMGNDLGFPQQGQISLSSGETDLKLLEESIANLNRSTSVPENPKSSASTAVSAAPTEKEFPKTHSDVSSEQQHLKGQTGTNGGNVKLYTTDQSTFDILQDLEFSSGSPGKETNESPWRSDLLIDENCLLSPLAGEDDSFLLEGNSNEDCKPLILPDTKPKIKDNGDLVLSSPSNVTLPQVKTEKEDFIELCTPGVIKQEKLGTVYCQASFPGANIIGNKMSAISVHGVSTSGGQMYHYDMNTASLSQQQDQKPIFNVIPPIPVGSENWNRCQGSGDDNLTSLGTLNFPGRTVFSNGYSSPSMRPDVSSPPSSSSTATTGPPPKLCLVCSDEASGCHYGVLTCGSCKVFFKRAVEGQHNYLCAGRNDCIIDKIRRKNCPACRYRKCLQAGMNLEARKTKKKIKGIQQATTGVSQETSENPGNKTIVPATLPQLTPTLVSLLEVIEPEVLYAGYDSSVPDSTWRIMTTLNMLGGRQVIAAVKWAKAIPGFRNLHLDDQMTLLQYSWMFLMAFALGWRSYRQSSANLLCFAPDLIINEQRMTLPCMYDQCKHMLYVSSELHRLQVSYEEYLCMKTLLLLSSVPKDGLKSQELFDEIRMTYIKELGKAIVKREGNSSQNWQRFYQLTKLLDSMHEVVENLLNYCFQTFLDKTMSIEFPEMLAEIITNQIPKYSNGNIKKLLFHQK

[17] = target: Glucocorticoid receptor (Homo sapiens) (UniProt P04150); assay: GR-EFC Redistribution (AID 451; calls by dose curve; note: potency is the fitted concentration of half-maximal effect); conditions: CHO-K1 GR-EFC translocation, beta-gal luminescence, 2 h
Procedure, shortened: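 CHO-K1 cells stably expressing nuclear-localized β-gal enzyme acceptor and GR fused C-terminally to the enzyme donor fragment; ligand-driven nuclear translocation restores β-gal by complementation. Compounds titrated up to 46 uM final, 2 h at 37 °C; luminescence read.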

[18] = target: Mitogen-activated protein kinase 10 (Mus musculus) (UniProt Q61831); assay: JNK3 AlphaScreen Assay (AID 530; active = well fitted curve in either direction with a large enough effect, not every such curve was filed as active;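 note: kinase came from lysate of stimulated human HepG2 cells; signal reports phosphorylation of biotinylated GST-cJun 1-79 at Ser73 with 10 µM ATP; % is set by controls: 0 for no effect and ±100 for the full control effect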)
Procedure, shortened: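 Biotinylated GST-cJun(1-79) served as substrate for JNK3 in HepG2 lysates stimulated with IL-1beta and TNF-alpha. ATP was 10 uM final, pH 7.6. Ser73 phosphorylation was quantified by AlphaScreen (680 nm excitation).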

[19] = target: Cytochrome P450 3A4 (Homo sapiens) (UniProt P08684); assay: qHTS Assay for Activators of Cytochrome P450 3A4 (AID 885); note: nearly all actives have a fitted effect of over 65% in size
Chain of Cytochrome P450 3A4 (Homo sapiens) (P08684 whole entry, looked up): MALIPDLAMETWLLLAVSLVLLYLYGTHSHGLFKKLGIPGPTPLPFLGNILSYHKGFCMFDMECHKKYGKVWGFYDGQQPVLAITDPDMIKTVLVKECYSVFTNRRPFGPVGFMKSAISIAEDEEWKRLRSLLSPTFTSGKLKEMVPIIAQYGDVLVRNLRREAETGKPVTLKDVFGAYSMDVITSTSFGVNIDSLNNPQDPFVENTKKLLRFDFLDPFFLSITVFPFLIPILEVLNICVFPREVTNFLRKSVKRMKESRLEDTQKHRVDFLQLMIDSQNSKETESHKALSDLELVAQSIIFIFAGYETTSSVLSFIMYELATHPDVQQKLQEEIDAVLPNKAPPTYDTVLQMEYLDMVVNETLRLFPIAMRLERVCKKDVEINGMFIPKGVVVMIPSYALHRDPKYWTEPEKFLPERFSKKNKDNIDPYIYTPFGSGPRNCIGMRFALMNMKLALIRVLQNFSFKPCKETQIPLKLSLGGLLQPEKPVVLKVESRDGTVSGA
Procedure, shortened: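 Human CYP3A4 dealkylates Luciferin-PPXE to luciferin, which luciferase detection converts to light. Substrate was at its KM (25uM), buffer 200mM KPO4, reaction 60 min at RT.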

[20] = target: Dual specificity protein kinase CLK4 (Homo sapiens) (UniProt Q9HAZ1); assay: qHTS Assay for Inhibitors of CDC-like Kinase 4 (Kinase-Glo Assay) (AID 1770)
Chain of Dual specificity protein kinase CLK4 (Homo sapiens) (Q9HAZ1 whole entry, looked up): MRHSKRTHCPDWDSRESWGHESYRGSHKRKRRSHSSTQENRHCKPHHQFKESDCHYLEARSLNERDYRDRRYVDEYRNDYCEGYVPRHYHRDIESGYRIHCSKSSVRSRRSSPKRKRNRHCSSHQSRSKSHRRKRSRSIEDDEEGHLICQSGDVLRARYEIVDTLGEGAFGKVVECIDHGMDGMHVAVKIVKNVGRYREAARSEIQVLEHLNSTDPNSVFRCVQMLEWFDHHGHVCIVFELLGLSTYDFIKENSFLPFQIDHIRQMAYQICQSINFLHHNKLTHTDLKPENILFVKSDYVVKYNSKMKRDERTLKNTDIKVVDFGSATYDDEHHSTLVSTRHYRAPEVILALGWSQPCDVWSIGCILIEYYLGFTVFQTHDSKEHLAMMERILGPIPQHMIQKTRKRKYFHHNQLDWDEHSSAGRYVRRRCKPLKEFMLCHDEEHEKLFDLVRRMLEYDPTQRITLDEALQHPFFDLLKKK
Procedure, shortened: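 Clk4 25 nM, RS peptide 100 uM, ATP 1 uM, pH 7.5 Tris, 10 mM MgCl2, 2.5 mM DTT; 4.5 h RT; ATP depletion read by Kinase-Glo luminescence.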

[21] = target: Dual specificity protein kinase CLK4 (Homo sapiens) (UniProt Q9HAZ1); assay: qHTS Assay for Inhibitors of CDC-like Kinase 4 (ADP-Glo Assay) (AID 1771); note: potency is the fitted concentration of half-maximal effect; nearly all actives have a fitted effect of over 70% in size
Procedure, shortened: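 25 nM Clk4, 100 uM RS peptide, 1 uM ATP (final); 2 mM MgCl2, 0.5 mM EGTA, 2.5 mM DTT, 0.01% Triton X-100; 1 hr RT. ADP-Glo readout: ATP depletion 45 min, conversion/luciferase 30 min, luminescence.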

[22] = target: Dual specificity protein kinase CLK4 (Homo sapiens) (UniProt Q9HAZ1); assay: qHTS Assay for Inhibitors of CDC-like Kinase 4 (ADP-FP Assay) (AID 1795); note: potency is the fitted concentration of half-maximal effect; nearly all actives have a fitted effect of over 60% in size
Procedure, shortened: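 Kinase activity was followed as ADP output, converted from fluorescence polarization with a calibration curve. Reactions ran one hour at low ATP (1 uM) with RS peptide substrate.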

[23] = target: Ubiquitin carboxyl-terminal hydrolase 1 (Homo sapiens) (UniProt O94782); assay: Inhibitors of USP1/UAF1: Pilot qHTS (AID 504865);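 note: rhodamine fluorescence freed from ubiquitin-rhodamine substrate followed over time; top concentration of the series differs between compounds; % is set by controls: 0 for no effect and ±100 for the full control effect; nearly all actives have a fitted effect of over 35% in size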
Procedure, shortened: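 Enzyme-free wells gave the negative control, while test wells held 1nM USP1/UAF1 preincubated with compound for 15 min at room temperature. Ub-Rho at 150nM final started the reaction, and fluorescence at 480/540 nm was recorded kinetically.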

[24] = Primary qHTS for small molecule stabilizers of the endoplasmic reticulum resident proteome: Secreted ER Calcium Modulated Protein (SERCaMP) assay (AID 1508630); note: % is set by controls: 0 for no effect and ±100 for the full control effect
Procedure, shortened: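 The SH-SY5Y reporter protocol was run at 3 concentrations up to 38.3 uM (primary) or 11 concentrations (follow-up): 16 h compound, 100 nM thapsigargin for 4 h, then extracellular luciferase luminescence.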

[25] = Stat Signaling Pathway (AID 446; active = well fitted curve in either direction with a large enough effect, not every such curve was filed as active); conditions: ME-180 (cervical carcinoma) SIE beta-lactamase reporter, IL-6 stimulated, 5 h; at 7.69 µM (top of the series) unless noted
Procedure, shortened: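 Normalization used AC90 stimulation (300 pM IL-6) and AC90 inhibition (125 nM pan-JAK inhibitor at 40 pM IL-6). The underlying signal is SIE-driven beta-lactamase in ME-180 cells after 5 h IL-6 exposure with compound.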

[26] = target: Cytochrome P450 3A4 (Homo sapiens) (UniProt P08684); assay: qHTS Assay for Inhibitors and Substrates of Cytochrome P450 3A4 (AID 884); note: potency is the fitted concentration of half-maximal effect; nearly all actives have a fitted effect of over 50% in size
Procedure, shortened: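 Luminescent readout of luciferin produced by CYP3A4 (20 nM) dealkylation of Luciferin-PPXE, 25 uM (its KM). NADPH-driven reaction ran 60 min at RT after 10 min compound preincubation; data scaled to 57 uM ketoconazole as 100% inhibition.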

[27] = target: Cytochrome P450 2D6 (Homo sapiens) (UniProt P10635); assay: qHTS Assay for Inhibitors and Substrates of Cytochrome P450 2D6 (AID 891); note: potency is the fitted concentration of half-maximal effect; nearly all actives have a fitted effect of over 60% in size
Procedure, shortened: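 Luminescent read-out of luciferin formed by 5 nM human CYP2D6 demethylating 30 uM Luciferin-ME EGE (Km level) over 60 min at room temperature after NADPH regeneration addition. Data normalized to full inhibition by 1.43 uM quinidine.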

O=C1Nc2ccc(C(=O)c3ccco3)cc2/C1=C/c1cc(Cl)c(O)c(Cl)c1
inactive: outcome [2] | Potency [3]
active: Potency [1] 0.463 µM | Potency [4] 2.4 µM

O=C1CCc2cc(S(=O)(=O)Nc3cccc(Cl)c3)ccc2N1
inactive: Potency [3] | Potency [5] | Potency [6]

CCC(=O)NC(c1ccco1)c1cc(Cl)c2ccccc2c1O (configuration not stated)
inactive: Potency [3] | outcome [7] | outcome [8] | outcome [10] | outcome [11]
active: Potency [9] 53.6 µM

COc1ccc(-c2nnc3n2N=C(c2c(OC)cccc2OC)CS3)cc1OC
inactive: Potency [3] | Potency [4]

CN(Cc1ccco1)c1ncnc2ccc(-c3ccoc3)cc12
active: Potency [14] 2.51 µM | Potency [20] 0.112 µM | Potency [21] 0.112 µM | Potency [22] 0.0501 µM
inactive: Potency [12] > 11.4 µM | activity change, negative = inhibition [13] -16.7% | activity change, negative = inhibition [15] -26.3% | Potency [16] > 46 µM | Potency [17] > 46 µM | outcome [18] | Potency [19] | Potency [23] | Potency [3] | Potency [24] | outcome [7] | outcome [8] | Potency [9]

CC(C)(C)c1ccc(-c2csc(N3CCC(C(N)=O)CC3)n2)cc1
inactive: Potency [3] | Potency [4]

NC(=O)C1CCN(c2nc(-c3ccc4c(c3)CCO4)cs2)CC1
inactive: Potency [3] | Potency [4]

Fc1cc(Nc2nc(-c3ccncc3)nc3ccccc23)ccc1-c1ccc2[nH]ncc2c1
inactive: Potency [3] | Potency [4]

Cc1cccc(-c2ccc3ncnc(NCc4cccs4)c3c2)c1
inactive: Potency [3]
active: Potency [4] 10 µM

O=S(=O)(Nc1ccc(O)c2ncccc12)c1ccccc1F
inactive: Potency [3] | Potency [4]

CCC(=O)NC(c1cccs1)c1cc(Cl)c2ccccc2c1O (configuration not stated)
inactive: Potency [3] | outcome [7] | activation [8] 0.826% [at 17.1 µM] | activity change, negative = inhibition [9] -13.9% [at 12.7 µM] | outcome [10] | activation [11] 29.3% [at 30.8 µM]

O=C(NCCc1ccccc1)C1CCN(c2nc(-c3ccc(Br)cc3)cs2)CC1
inactive: Potency [3] | Potency [4]

Clc1ccccc1-c1ccc2ncnc(NCc3cccnc3)c2c1
inactive: Potency [12] > 11.4 µM | activity change, negative = inhibition [13] 2.12% | activity change, negative = inhibition [15] 13.8% | activity, negative = inhibition [25] -5.2% | Potency [16] > 46 µM | Potency [17] > 46 µM | outcome [18] | Potency [19] | Potency [23] | Potency [3] | Potency [24]
active: Potency [14] 0.158 µM | Potency [26] 2 µM | Potency [27] 6.31 µM | Potency [20] 10 µM | Potency [21] 11.2 µM | Potency [22] 10 µM
